Reference: PubChem BioAssay (NCI)
Compounds without any hit were thinned out: in the full panel of roughly 79,000, 15% have a hit. Unmarked numbers belong to inactive results. Active and inactive are the calls of the source. No stated cut-off is given here; in the data, active means growth inhibition above about 70%; inactive means the rest.

Key:
[1] = NCI Yeast Anticancer Drug Screen. Data for the rad50 strain (AID 155);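 further: 0% = growth of vehicle-only cultures of the same strain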; settings: S. cerevisiae rad50 strain growth inhibition; at 50.0 µM; active compounds read high
Procedure, shortened: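 Readout: growth inhibition relative to vehicle-treated cultures. Compound exposure was carried out in a genetically defined yeast strain deficient in DNA damage repair.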

[2] = NCI Yeast Anticancer Drug Screen. Data for the mec2-1 strain (AID 157); settings: S. cerevisiae mec2-1 strain, at 50.0 µM, active compounds read high
Procedure, shortened: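 mec2-1 yeast strain, carrying an alteration in DNA damage repair or cell cycle control, was exposed to compounds; growth inhibition was measured relative to vehicle-treated controls.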

[3] = NCI Yeast Anticancer Drug Screen. Data for the sgs1 mgt1 strain (AID 161);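 further: 0% = growth of cultures given vehicle only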; settings: S. cerevisiae sgs1 mgt1 strain, at 50.0 µM, active compounds read high
Procedure, shortened: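 Growth of a repair-deficient yeast mutant was monitored after compound treatment and expressed as inhibition relative to vehicle-treated cultures.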

[4] = NCI Yeast Anticancer Drug Screen. Data for the cln2 rad14 strain (AID 165);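 further: 0% = growth equal to vehicle treated cultures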; settings: S. cerevisiae cln2 rad14 strain, at 50.0 µM, active compounds read high
Procedure, shortened: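 Yeast carrying cln2 and rad14 alterations (cell cycle control and DNA damage repair) were exposed to compounds. Growth inhibition was measured against vehicle-treated controls.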

[5] = NCI Yeast Anticancer Drug Screen. Data for the bub3 strain (AID 167); settings: S. cerevisiae bub3 mutant strain, at 50.0 µM, active compounds read high
Procedure, shortened: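 Readout: yeast growth inhibition, expressed relative to vehicle-only wells. The test organism is a mutant strain from a panel with lesions in DNA repair or checkpoint genes.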

[6] = NCI Yeast Anticancer Drug Screen. Data for the mlh1 rad18 strain (AID 175); settings: S. cerevisiae mlh1 rad18 strain growth inhibition; at 50.0 µM; active compounds read high
Procedure, shortened: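 Growth inhibition of the yeast strain was measured after compound exposure and expressed relative to vehicle-treated controls. The strain carries defined defects in DNA damage repair.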

SMILES | growth inhibition [1] | growth inhibition [2] | growth inhibition [3] | growth inhibition [4] [%] | growth inhibition [5] | growth inhibition [6]
S=C1NCCOc2ccccc21 | -8.65% | -13.1% | -2.5% | -8.05 | -10.9% | -4.55%
CCCOC(=O)CCCCCC1CCCCC1 | 15.2% | 6.1% | -5.8% | -33.1 | -8.1% | 8%
COC(=O)c1nc(N)nc(C(=O)OC)c1C(=O)c1ccc2ccccc2c1 | -4.75% | -13% | 10.8% | -2.8 | 3.9% | 9.4%
CC1(c2ccc(Cl)cc2)NC(=O)N(CC(N)=O)C1=O (centres undefined) | 3.6% | -0.1% | -10.8% | -11 | -7.8% | 8.6%
CC(=O)CCC(=O)C(=[N+]=[N-])S(=O)(=O)c1ccccc1 | -15.6% | -0.2% | -26.1% | 2.85 | -9.7% | -9.2%
CCc1cc(C(=O)NN)c2ccccc2n1 | -17.6% | -14.6% | -10.6% | -18.4 | -11.8% | 11.5%
COc1cc(CO)c(CO)cc1OC | -5.05% | -3.2% | -5.65% | -10.8 | 4% | -8.95%
COC1CCC2(C)C3CCC4C(=CCC5C(C)(C)C(=O)CCC45C)CC3(C)CCC2C1(C)C (centres undefined) | 16.3% | -11.3% | -8.55% | -12.8 | -2.2% | -12.1%
COC(=O)c1ccc(Cl)cc1 | 19.4% | -3.2% | -8.8% | 14.3 | 14.5% | 2.45%
CCC1=C(CC2NCCc3ccccc32)CC2c3cc(OC)c(OC)cc3CCN2C1 (centres undefined) | -9.9% | -12.1% | -14.7% | 3.9 | -28% | -11.1%
OCC[N-]CC[N-]CCO.[Cl][Co][Cl] | 27.8% | 32.1% | 32.7% | 22.9 | 36.6% | 35.2%
N#CC(c1ccccc1)N1CCCN(C(C#N)c2ccccc2)C1c1ccccc1O (centres undefined) | 31.4% | -8.65% | -6.85% | 17.9 | 18.4% | 13.2%
Cc1ccccc1NC(=O)c1ccc(C(=O)Nc2ccccc2C)cc1 | 11% | -10.8% | 9.2% | 7.8 | 1.05% | 35.9%
N#Cc1cc([N+](=O)[O-])ccc1NC(=O)C(=O)C(C(=O)/C=C/c1ccccc1)C1OC(=O)c2ccccc21 (centres undefined) | -1.05% | -15.9% | -41.2% | 5.55 | -15.2% | 8.95%
Cc1ccc(N2C(=O)ON(c3ccccc3)C2c2ccccc2)cc1 (centres undefined) | 3.6% | -5.8% | -4.45% | 5.9 | 12.4% | -15.9%
O=c1[nH]c(=O)n(COC(CO)CO)cc1-c1ccccc1 | -24.4% | -31.8% | 2.65% | -4.15 | -18.4% | -19.9%
COC(=O)c1nnn(-c2cccc(Cl)c2)c1N | 3.7% | -6.1% | -0.25% | 15.7 | -26.9% | 20.4%
CNC(=O)c1c(-c2ccc(F)cc2)noc1C | -6.7% | -10.5% | 25.4% | 9.05 | 17.4% | 10.1%
COC(=O)/C=C(\C)CC/C=C(\C)CCC1OC1(C)C (centres undefined) | 11.9% | 44.1% | 84.7% (active) | 57.3 | 77.5% (active) | 81.1% (active)
CCOC(=O)NN(C(=O)OCC)c1c(C)cc(C)c(N(NC(=O)OCC)C(=O)OCC)c1C | 1.7% | 7.25% | 12.4% | 23.9 | 16.4% | 22.6%

SMILES | growth inhibition [1] | growth inhibition [2] | growth inhibition [3] | growth inhibition [4] [%] | growth inhibition [5] | growth inhibition [6]
CC1CCC2(CC1)CC(=O)N(N1CCCCC1)C2=O (centres undefined) | 11.3% | 10.8% | 26.8% | 17.1 | 3.3% | 23.9%
COC(=O)c1nc(N)nc(C(=O)OC)c1C(=O)/C=C/c1ccccc1 | -4.2% | -8.5% | -21.5% | -16.1 | -26.4% | -17.6%
Cc1cccc(C(=O)NN)c1 | -4.15% | 10.2% | -20.2% | -5.4 | -0.2% | -5.95%
N=[N+]=CC(=O)OCC(N)C(=O)O (centres undefined) | 78.7% (active) | 82.2% (active) | 80.2% (active) | 54.6 | 13.2% | 73.9% (active)
COC(=O)CCC1CCCC(CCC(=O)OC)C1=O (centres undefined) | -4.9% | 4.55% | -17.6% | -6.1 | -1.1% | -3.3%
O=C1c2ccccc2-c2nc(/C=C/c3ccccc3)cc3c2c1nc1ccccc13 | 10.2% | 6.2% | 8.6% | 7 | -9.5% | -0.25%
CCN(CC)CCSSCCN(CC)CC | -9% | 3.7% | -7.05% | -15.2 | 2.35% | 5.3%
CCCOC(=O)/C=C/C(=O)N1CC(C)N(C(=O)/C=C/C(=O)OCCC)CC1C (centres undefined) | 3.85% | -1.25% | 9.6% | 42.6 | -2.9% | 25.2%
CCCCOC(=O)CCc1nc2c([nH]1)c(=O)n(C)c(=O)n2C | 15.8% | 8.9% | 9.5% | 42.4 | 9.65% | -0.45%
CCCc1cc(=O)oc2c3c(c4c(c12)OC(C)(C)CC4)O[C@H](C)C(C)C3=O (some centres undefined) | -26.9% | -30% | -28.8% | 0.4 | 6.85% | -45%
CC(=O)N(C(C)=O)n1c(-c2ccccc2)n[nH]c1=O | -7.55% | -17.9% | -14.3% | 13.1 | -10.1% | 2.45%
CCOC(=O)C1CC(CCl)OC1=O (centres undefined) | -3.65% | 7.1% | 2.1% | -22.9 | 0.6% | 3.95%
O=S1(=O)C=C(c2ccccc2)C1 | -8.25% | -2.4% | -19.8% | -33.4 | 4.25% | 8.6%
Nc1nnc2nc(CC(=O)c3ccc4ccccc4c3)c(=O)[nH]n12 | -1.85% | 10.9% | -0.1% | -21.2 | -4.15% | 2.05%
Cc1cn(C2CC3OP(=O)(OCc4ccccc4)OCC3O2)c(=O)[nH]c1=O (centres undefined) | 5.35% | 7.1% | 16.1% | 7.25 | 8% | 4.15%
CCCN(CCC)CC(O)CN(CCC)CCC | -0.4% | -24.1% | -21.6% | -36 | 5.55% | -0.3%
COc1ccc(C(OC2OC(n3cnc4c(=S)nc(N)[nH]c43)CC2OC(C)=O)(c2ccccc2)c2ccc(OC)cc2)cc1 (centres undefined) | 17.9% | 21.9% | 11.2% | -54.4 | 23.4% | 24.4%
CCCCCCCC/C=C\CCCCCCCC(=O)N(C)CC(=O)O | 43.2% | 38.2% | 39.2% | 21.1 | 30.7% | 29.1%
Nc1ccc(-c2nc3ccccc3[nH]2)cc1 | -2.55% | 17.8% | 3.1% | 9 | 18.9% | -0.8%
